Results: PubChem BioAssay AID2314 (National Center for Advancing Translational Sciences (NCATS), 2010)
In all, about 300,000 compounds went through this assay and about 37,000 (12%) were called active. No stated cut-off is given here; in the data, active means max response mostly above about 13% (no sharp cut-off); inactive means mostly below about 14%. For the sample, actives were picked, then their nearest neighbours and some compounds at random.

Test: Cycloheximide Counterscreen for Small Molecule Inhibitors of Shiga Toxin; further: read at 38.3 µM for the half of the compounds with a filed dose; 0% is about no effect
Details: cell reporter, cycloheximide protein synthesis inhibition counterscreen; hits give high values

| SMILES | max response |
| --- | --- |
| Cc1cccc(NC(=O)c2sc3nc(N4CCOCC4)c4c(c3c2N)CCCC4)c1 | 14.3% (active) |
| Cc1cccc(C)c1NC(=O)CS(=O)CC(=O)N1CCN(c2ccccc2)CC1 (configuration not stated) | -5.35% (inactive) |
| COc1cccc(CNC(=O)CCC2CCCN(Cc3ccc(OC(F)F)cc3)C2)c1 (configuration not stated) | -2.71% (inactive) |
| CCn1c2ccccc2c2cc(NC(=O)C/C(C)=N/NC(=O)c3ccccc3N)ccc21 | 39.3% (active) |
| COc1ccc(NS(=O)(=O)c2ccc(NC(=O)c3ccc(N(C)S(C)(=O)=O)cc3)cc2)cc1 | -6.86% (inactive) |
| COc1ccc(-c2cn(-c3ccc(C)cc3)c(=O)n2CC(=O)Nc2ccc(OC)c(OC)c2)cc1 | 12.3% (inactive) |
| Cc1cc(NS(=O)(=O)c2ccc(NC(=O)c3cccnc3)cc2)nc(C)n1 | 1.8% (inactive) |
| CCOC(=O)c1cnc(-n2nc(C)cc2C)nc1NNc1cc(C)nc(-c2ccccc2)n1 | -1.88% (inactive) |
| COC(=O)c1c(C)[nH]c(C)c1-c1ccc([N+](=O)[O-])cc1 | -6.3% (inactive) |
| COc1cccc(CNS(=O)(=O)c2ccc3c(c2)CC(C)N3C(C)=O)c1 (configuration not stated) | 4.58% (inactive) |
| O=c1c2c(nc3cc(-c4cccc(Cl)c4)[nH]n13)CCCC2 | 52.1% (active) |
| CCOCCOC(=O)C(C)Oc1ccc(Oc2ncc(C(F)(F)F)cc2Cl)cc1 (configuration not stated) | 0.288% (inactive) |
| COc1ccc(CNC(=O)C2CCN(S(=O)(=O)c3ccc(SC)cc3)CC2)cc1 | 10.4% (inactive) |
| O=c1c(-c2ccccc2)coc2c(CN3CCOCC3)c(O)ccc12 | 5.61% (inactive) |
| Cc1c(C)c(C)c(S(=O)(=O)NCCc2ccccn2)c(C)c1C | -3.58% (inactive) |
| CC(=O)N1CCN(CC(=O)Nc2ccc(C)c(F)c2)CC1 | -6.08% (inactive) |
| COc1ccccc1N1CCN(C(=O)c2ccc(NC3=NC4CS(=O)(=O)CC4S3)cc2)CC1 (configuration not stated) | 6.59% (inactive) |
| O=C(O)c1cc(S(=O)(=O)NC2CCCc3ccccc32)ccc1O (configuration not stated) | 1.09% (inactive) |
| CN(C)c1ccc(C(=S)N2CCN(C(=S)Nc3ccc(Cl)cc3)CC2)cc1 | -2.08% (inactive) |
| CCOc1ccc(N(CC(=O)NCC2CCCO2)S(=O)(=O)c2ccc(C)cc2)cc1 (configuration not stated) | 0.744% (inactive) |
| CCn1c(-c2cc(OC)ccc2OC)csc1=Nc1c(C)n(C)n(-c2ccccc2)c1=O | -0.97% (inactive) |
| Cc1ccc(C(=O)NNC(=O)OC(C)(C)C)c(Cl)c1 | 23.3% (active) |
| CCCc1nnc(NC(=O)c2cccs2)s1 | 12.8% (active) |
| O=C(NNC(=O)c1cccnc1)Nc1ccccc1 | 4.83% (inactive) |
| COc1ccc(N(CC(=O)N2CCOCC2)S(=O)(=O)c2ccccc2)cc1Cl | -0.709% (inactive) |
| COc1ccccc1N1CC(O)=C(c2nc3ccccc3s2)C1=N | 18.7% (active) |
| CC(=O)c1ccc2c(c1)c1ccccc1n2CC(C)C | 3.09% (inactive) |
